Screening results from PubChem.
aSyn 5UTR act: Activators via SNCA 5'UTR binding, MLPCN. activity score, % (tested at 7.5 µM), hits read low. AID 1814. 7.1% of 300,000 active. alpha-synuclein 5'UTR reporter, activators screen; in the data active = activity score below about -60%
The depositor's hits bear a star. The list is a sample of the results.

SMILES	aSyn 5UTR act
COc1ccc(C(=O)NC(=S)Nc2ccccc2F)cc1	-198.8*
CCOC(=O)c1cc2c(nc1NC(=S)NCc1ccccc1)CCCC2	-107.0*
O=C(NCC1COc2ccccc2O1)c1ccccc1 (stereo not drawn)	-137.0*
O=C1c2sc3nc4n(c(=O)c3c2CCC1Br)CCCCC4 (stereo not drawn)	-179.6*
O=C(Nc1ccccc1N1CCCC1)c1cc2ccccc2o1	-251.5*
COc1ccc(OCc2cc(C(=O)N3CCN(CC4CC4)CC3)no2)c(Cl)c1	-87.5*
Cc1ccc(N=Nc2ccc(N)cc2C)c(S(N)(=O)=O)c1	-80.5*
Cc1cc(C)c2nc(NNC(=O)c3ccc(S(=O)(=O)N4CCc5ccccc5C4)cc3)sc2c1	75.3
COc1ccc(-c2coc3cc(O)cc(O)c3c2=O)cc1	-114.6*
Cc1cccc2cc(C#N)c(SCc3nnc(-c4ccccc4[N+](=O)[O-])o3)nc12	-87.2*
Cc1cccc2c1OCC/C2=N\NC(=O)COc1ccccc1Cl	-79.1*
Cc1cccc(N/N=C/c2ccncc2)c1	-108.7*
CC(=O)c1ccc(Sc2ccc(C(C)=O)cc2)cc1	-63.5*
O=C(CCC1CCCN(C(=O)c2ccc3c(c2)OCCO3)C1)NCc1ccccc1F (stereo not drawn)	-66.0*
Cc1cccc(C)c1OCC(=O)N/N=C/c1ccc2c(c1)OCO2	-85.2*
O=C(Nc1ccccc1)OCc1ccccn1	-101.7*
CCC(CC)c1nnc(NC(=O)C2COc3ccccc3O2)s1 (stereo not drawn)	-72.1*
COc1ccccc1-c1cc(C(=O)N2CCCC2)no1	-133.4*
CCCCCCOC(=O)c1ccc(OC(=O)c2cccnc2)cc1	-101.4*
CC(=O)c1c(C)[nH]c(C(=O)OCc2ccc(F)cc2Cl)c1C	-68.3*
Cc1cc(C(=O)CN2CCCC(C)C2)c(C)n1-c1ccc(F)cc1 (stereo not drawn)	-126.3*
CCN1CCN(Cc2ccc(NC(=O)Nc3ccc(SC)cc3)cc2)CC1	-103.1*
Cn1cc(/C=C2/SC(=O)N(c3ccccc3)C2=O)c2ccccc21	-221.4*
O=C(Nc1cccc2nsnc12)c1ccc2c(c1)OCCO2	-212.8*
C/C(=N/NC(=O)c1cccs1)c1cccs1	-81.7*
SMILES	aSyn 5UTR act
Cc1cccc(-c2nnc3n2N=C(c2ccccc2)CS3)c1	63.0
Cc1ccc(N=Nc2ccc3ccccc3c2O)cc1	61.3
Cc1nnc(NC(=O)c2ccc(S(=O)(=O)C(F)F)cc2)s1	-78.4*
CC1(C)Cc2nc3sc(C(=O)NCCCO)c(N)c3cc2CO1	-68.7*
COc1ccc(-c2csc(N=C(N)N)n2)cc1	-140.8*
CS(=O)(=O)Oc1ccc2c(c1)O/C(=C\C=C\c1ccccc1)C2=O	-80.8*
CSC1CCCCC1(O)CSc1nc2c(cc1C#N)CCCC2 (stereo not drawn)	56.5
Cc1ccc(-c2cc(C(=O)NCCCN3CCCC3)c3ccccc3n2)cc1C	-63.0*
Cc1nc2ccccc2c(=O)n1/N=C/c1ccccc1Cl	-90.5*
CCCS(=O)(=O)c1nc(S(=O)(=O)c2ccc(C)cc2)c(N2CCN(CCO)CC2)s1	-97.8*
CCCCN=C1NN=C(c2ccc(C)c(C)c2)CS1	-162.1*
O=C(/C=C/Nc1ccc(F)c(F)c1)c1cccs1	-374.4*
Cc1cccc(NC(=O)C2COc3ccccc3O2)c1 (stereo not drawn)	-114.8*
COc1cc(/C=N/N(C)c2ccccc2)ccc1O	-155.8*
